Screening results: PubChem BioAssay, several laboratories
Most compounds without a hit are left out; they make up all but 2.2% or so of the library.
BaF3 tox: parental Ba/F3 cell viability inhibition, counter-screen for JAK2V617F inhibitor project, murine pro-B, CellTiter-Glo luminescence. CellTiter-Glo ATP luminescence. inhibition, % at 5.6 µM. 1.1% of 220,000 active;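 active = inhibition above a per-campaign cutoff, the mean inhibition of all tested compounds plus 3 SD, cut at about 27% in these data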
KLF5 inh: KLF5 expression inhibitors, primary screen, DLD-1 cells, luminescence; inhibition, % at 5 µM; AID 1700, 2009; 0.23% of 290,000 active; DLD-1 KLF5 promoter-luciferase reporter;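 active = inhibition above a per-plate limit of that plate's mean compound inhibition plus 3 SD, cut at about 60% in these data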;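 also: higher means less KLF5 promoter-driven luciferase light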
aSyn UTR inh: MLPCN primary screen, SNCA 5' untranslated region; alpha-synuclein 5'UTR reporter, inhibitor activity; 0.82% of 300,000 active; AID 1813, 2009; inhibition, % (tested at 7.5 µM); in the data active = inhibition above about 60%;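 also: H4 neuroglioblastoma cells stably carrying SNCA 5'UTR luciferase fusion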
IEC-6 cytotox: cytotoxicity in IEC-6 intestinal epithelial cells, primary screen, cytotoxicity control for KLF5 inhibitor project, cell-based, luminescence | IEC-6 cytotoxicity, luminescence viability | inhibition, % at 5 µM | 0.78% of 290,000 active | AID 1825, 2009; in the data active = inhibition above about 22%
Ba/F3 V617F tox: reduced viability of JAK2V617F-dependent Ba/F3 cells, primary screen, JAK2V617F inhibitor project, cell-based, Ba/F3 EpoR-JAK2V617F, luminescence; ATP luminescence; inhibition, % at 5.6 µM; 1.1% of 220,000 active;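 active = inhibition above the campaign mean plus 3 SD over all tested compounds, cut at about 24% in these data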;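 also: cytokine-independent growth of Ba/F3 cells driven by EpoR plus mutant JAK2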
APP transl inh: inhibitors of APP translation via 5'UTR reporter, primary screen, APP 5'UTR luciferase, SH-SY5Y cells. AID 1285, 2008. SH-SY5Y APP 5'UTR-luciferase reporter, luminescence. inhibition, % at 2 µM. 0.82% of 190,000 active;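 active = inhibition above a set limit, derived from the sample mean plus 3 SD, cut at about 45% in these data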
Numbers stand for hits; 0 = inactive; - = no result given.

SMILES	BaF3 tox	KLF5 inh	aSyn UTR inh	IEC-6 cytotox	Ba/F3 V617F tox	APP transl inh
Cc1cc(C)c(OCC(=O)N/N=C/c2ccc3c(c2)OCO3)c(C)c1	0	0	0	0	0	0
O=C(c1ccccc1)N1CCC(c2nc(-c3ccc(S(=O)(=O)NCC4CCCO4)cc3)no2)CC1 (stereo not given)	0	0	0	0	0	-
Cn1c2ccc(Br)cc2c2nnc(SCC(=O)O)nc21	-	0	62	0	-	-
Cc1cc(C(=O)N/N=C/c2ccc([N+](=O)[O-])s2)n[nH]1	0	0	79	0	0	-
Cn1cc(C(=O)c2ccc(Cl)cc2Cl)cc1C(=O)N/N=C(\N)COc1ccc(Cl)cc1Cl	0	0	65	0	0	0
O=C(CCCN1C(=O)/C(=C\c2ccccc2)SC1=S)Nc1ccc(C(=O)O)cc1	-	0	0	0	-	-
COc1ccc(-c2ncncc2-c2csc(C)n2)c(O)c1OC	0	0	0	0	0	0
CCN(CC(=O)Nc1ccccc1OC)CC(=O)Nc1sccc1C#N	0	0	0	0	0	0
Cc1noc(C)c1COc1ccc(CC(=O)NCc2ccccc2)cc1	72.6	0	71.9	79.2	72.1	86.5
O=C(CCCN1C(=O)/C(=C/c2ccc3c(c2)OCO3)SC1=S)Nc1ccc(C(=O)O)cc1	-	0	101.6	0	-	-
COc1ccc(-c2noc(CCC(=O)NC3CCCCC3)n2)cc1	-	0	0	0	-	-
Cc1ccc(/C=C2/NC(=O)N(c3ccccc3)C2=O)o1	0	0	0	0	0	0
Cc1c(NC(=O)COC(=O)/C=C/c2ccc(Cl)cc2)c(=O)n(-c2ccccc2)n1C	0	0	0	0	0	0
CC(C(=O)O)n1nc(-c2ccccc2)c2ccccc21 (stereo not given)	-	0	0	0	-	-
COc1ccc(C(=O)c2c(C(F)(F)F)oc3c2C(=O)c2ccccc2C3=O)cc1OC	0	0	111	0	0	0
CCCCc1nnc(NC(=O)COc2ccc3c(C)cc(=O)oc3c2)s1	0	0	0	0	0	-
O=C(NCC1CCCO1)c1ccc(F)c2ccccc12 (stereo not given)	-	0	0	0	-	-
C=C(C)C(=O)OC1(C(F)(F)F)Oc2cc(C)ccc2NC1=O (stereo not given)	0	0	0	0	0	0
Cc1ccc(C#N)c(SCc2ccccc2F)n1	0	0	0	0	0	-
Nc1ncn([C@@H]2O[C@H](CO)[C@@H](O)[C@H]2O)c(=O)n1	-	-	0	-	-	-
Cc1ccsc1/C=N\NC(=O)c1n[nH]c2c1CCC2	0	0	69	0	0	0
Cc1oc(-c2ccccc2)nc1CS(=O)CC(=O)NC1CCCC1 (stereo not given)	-	0	0	0	-	-
Cc1ccc2c(c1)S/C(=C/c1ccc[n+](C)c1)N2CCO	71	0	0	0	88	0
Cc1cc(N/N=C/c2ccc(O)cc2O)nc(-c2ccccc2O)n1	0	0	75	0	0	56
COc1ccc(CCNC(=O)CSc2nnnn2-c2ccccc2)cc1	0	0	0	0	0	47.6
SMILES	BaF3 tox	KLF5 inh	aSyn UTR inh	IEC-6 cytotox	Ba/F3 V617F tox	APP transl inh
Cc1ccc(S(=O)(=O)N2CCCCC2)cc1NC(=O)C1CCCO1 (stereo not given)	0	0	0	0	0	0
COc1ccc(OC)c2sc(N(CCCN(C)C)C(=O)c3ccc(S(=O)(=O)N4CCc5ccccc5C4)cc3)nc12	-	-	100	-	-	-
Cc1ccc(CNC(=O)CSCc2ccc(F)cc2)cc1	0	0	0	0	0	0
Cc1ccc(-n2nc3c(=O)n(CC(=O)NCCc4cccs4)nc(C)c3c2C)cc1	-	0	0	0	-	-
COC(=O)c1c(NC(=O)c2ccc(OC(C)C)cc2)sc2c1CC(C)(C)NC2(C)C	0	0	103.2	0	0	0
CCN(c1ccccc1)S(=O)(=O)c1ccc(OC)c(NC(=O)CN(C)C)c1	32.8	0	0	0	0	0
CCn1c(O)c(/C=C2\C=NN=C2c2ccccc2)sc1=S	0	0	67	0	0	-
Cc1nc2ccc(CN(C)c3ccc(C(=O)N[C@@H](CCC(=O)O)C(=O)O)s3)cc2c(=O)[nH]1	-	-	103	-	-	-
O=C(c1ccc2c(=O)n(-c3ccccc3)c(=S)[nH]c2c1)N1CCCCC1	63.5	0	0	0	44.8	0
COc1ccc(NC(=O)c2cncc(Br)c2)cc1S(=O)(=O)N1CCCCC1	0	0	0	0	0	0
Cc1ccc(S(=O)(=O)Nc2cccc3ncccc23)s1	0	0	0	93.5	0	56.1
CCC(CC)COC(=O)C1=C(C)NC(=O)NC1c1ccccc1Br (stereo not given)	-	0	0	0	-	-
CCSc1nc2sc3c(c2c(=O)n1-c1ccc(OC)cc1)CCN(C)C3	38	0	0	0	0	-
COC(=O)c1ccc(OS(=O)(=O)N(C)C)cc1	36	0	0	0	0	0
CCCCC(=O)NC(=S)Nc1ccccc1C(=O)Nc1ccccc1	0	0	0	0	0	0
O=C(C[n+]1cc(-c2ccc(F)cc2)n2c1CCC2)c1cccs1	29	0	0	0	0	-
CCOC(=O)c1[nH]cnc1N=Nc1c(O)ccc2ccccc12	0	0	90.6	0	0	52.5
Cc1nc(-c2ccccc2)cn(O)c1=O	79.4	0	0	0	0	0
S=C(N/N=C/c1ccc2ncccc2c1)Nc1ccccc1	0	0	108	0	0	0
COc1cccc(C2CC(=O)Nc3cc4c(cc32)OCCO4)c1OC(C)C (stereo not given)	0	0	-	0	0	0
COc1ccc(Nc2cc(C)nc3ccccc23)cc1	0	0	0	0	0	0
C=C1C(=O)O[C@@H]2C[C@@H](C)[C@@H]3C=CC(=O)[C@@]3(C)[C@@H](OC(C)=O)[C@H]12	-	-	95	-	-	-
CC(=O)n1cc(Nc2ccccc2C(=O)O)c2ccccc21	0	0	0	0	0	0
COC(=O)CCCNC(=O)CCc1nnc(-c2ccc(-c3ccccc3)cc2)o1	-	0	77	0	-	-
COc1cc(C)c(Cc2cnc(N)nc2N)cc1OC	0	0	0	0	33	-
SMILES	BaF3 tox	KLF5 inh	aSyn UTR inh	IEC-6 cytotox	Ba/F3 V617F tox	APP transl inh
CCN1/C(=C/c2ccc3ccccc3[n+]2CCCS(=O)(=O)[O-])C=Cc2cc(C)ccc21	-	0	0	0	-	-
COc1ccc(CCNC(=O)Oc2ccccc2)cc1OC	-	0	0	0	-	-
Cc1cc(C)cc(NC(=O)/C(C#N)=C/c2cn(CC(=O)NCc3ccco3)c3ccccc23)c1	0	0	110.5	0	0	0
COCC(C)N=C1NN=C(c2cc(C)n(Cc3ccccc3Cl)c2C)CS1 (stereo not given)	0	0	0	0	0	0
CCC(=O)N(C1=C(NC(C)C)C(=O)c2ccccc2C1=O)C(C)C	0	0	0	0	0	0
Cc1cccc(C)c1NC(=O)COC(=O)c1cccc2c1C(=O)c1ccccc1C2=O	0	0	68	0	0	0
Cc1ccc(-c2c[n+](CC(=O)c3ccc(Br)cc3)c3n2CCCCC3)cc1	69	0	0	0	77	0
CCOc1ccccc1-n1nnnc1SCC(=O)Nc1cc(C)on1	39	0	0	0	0	0
O=C(CCc1nnc2ccc(NCc3ccco3)nn12)N1CCN(c2ccc(F)cc2)CC1	-	0	0	0	-	-
